Laboratory results as given in article PMC6664820, “Novel natural and synthetic inhibitors of solute carriers SGLT1 and SGLT2” (Pharmacology Research & Perspectives, 2019).
In all, about 1,900 compounds went through this assay and about 40 (2%) showed an effect of 50% or more. This excerpt belongs to a sample that is enriched for strong results.

target: human SGLT1 (hSGLT1) (human, UniProt P13866); experiment: primary screen, percent of control activity; higher = less effect of the substance; parameters: single well; conditions: 50 µM
Sequence (P13866 whole entry, looked up): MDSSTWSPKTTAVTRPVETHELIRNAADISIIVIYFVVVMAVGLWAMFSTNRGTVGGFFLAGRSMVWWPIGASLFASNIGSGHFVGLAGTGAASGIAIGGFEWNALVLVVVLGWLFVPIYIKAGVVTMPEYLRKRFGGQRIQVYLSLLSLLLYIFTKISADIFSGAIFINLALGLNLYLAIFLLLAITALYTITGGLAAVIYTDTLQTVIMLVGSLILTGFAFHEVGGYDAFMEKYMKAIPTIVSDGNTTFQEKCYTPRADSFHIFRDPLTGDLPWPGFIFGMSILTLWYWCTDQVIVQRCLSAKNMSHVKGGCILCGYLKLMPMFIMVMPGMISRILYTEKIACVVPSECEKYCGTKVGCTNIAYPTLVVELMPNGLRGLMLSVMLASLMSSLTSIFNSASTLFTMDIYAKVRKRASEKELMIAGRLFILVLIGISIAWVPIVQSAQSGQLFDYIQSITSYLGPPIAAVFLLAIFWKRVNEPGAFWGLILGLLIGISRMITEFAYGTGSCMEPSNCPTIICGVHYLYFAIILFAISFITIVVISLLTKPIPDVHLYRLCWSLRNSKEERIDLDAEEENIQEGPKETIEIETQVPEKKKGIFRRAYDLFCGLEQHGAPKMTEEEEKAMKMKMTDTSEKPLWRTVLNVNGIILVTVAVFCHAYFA
Procedure, shortened: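 Single-point screen at 50 µmol/L in CHO-hSGLT1 cells, with 160 µmol/L 1-NBD-glucose in glucose-free DMEM for 90 min at 37°C. Fluorescence from isopropanol extracts was calibrated, and CHO wild-type uptake was subtracted. Data are percent of uptake without compound.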

Structure (SMILES)	NORMALIZED SGLT1 ACTIVITY (%)
COc1cccc(OC)c1OCCNCC1COc2ccccc2O1.Cl (stereo not drawn)	72%
C[N+](C)(C)CCO.[Cl-]	97%
CC(=O)OCC(=O)[C@H]1CC[C@H]2[C@@H]3CCC4=CC(=O)CC[C@]4(C)[C@H]3CC[C@]12C	114%
COc1cc(-c2coc3cc(O[C@@H]4O[C@H](CO)[C@@H](O)[C@H](O)[C@H]4O)c(OC)c(O)c3c2=O)cc(O)c1OC	111%
CC(C)CCCC(C)[C@H]1CCC2C3C(=O)C=C4C[C@@H](O)CC[C@]4(C)C3CC[C@@]21C (stereo partly drawn)	95%
O=S(=O)(O)O.Oc1cccc2cccnc12	127%
CCCCC[C@H]1C(=O)O[C@H](C)[C@H](NC(=O)c2cccc(NC=O)c2O)C(=O)O[C@@H](C)[C@@H]1OC(=O)CC(C)C	220%
O=c1c(O)cccc2cc(O)c(O)c(O)c12	137%
Cn1c(=O)c2c(ncn2CCCl)n(C)c1=O	183%
N#Cc1c(Cl)c(Cl)c(Cl)c(C#N)c1Cl	76%
CN(C)c1ccc(C(=C2C=CC(=[N+](C)C)C=C2)c2ccc(N(C)C)cc2)cc1.[Cl-]	43%
CC(C)CC(N(C)C)C1(c2ccc(Cl)cc2)CCC1.Cl (stereo not drawn)	28%
CC(CN(C)C)CN1c2ccccc2Sc2ccccc21.O=C(O)C(O)C(O)C(=O)O (stereo not drawn)	45%
COc1ccc(C(=O)c2ccccc2O)c(O)c1	111%
COc1ccc2c(c1)OC/C(=C\c1ccc(OC)c(O)c1)C2=O	140%
Cc1ccc(N(CC2=NCCN2)c2cccc(O)c2)cc1.Cl	62%
CN1CCN(CCCN2c3ccccc3Sc3ccc(C(F)(F)F)cc32)CC1.Cl.Cl	61%
CC(=O)O[C@H]1CC[C@@]2(C)C(C[C@@H](OC(C)=O)[C@@]3(C)C4=CC(=O)O[C@@H](c5ccoc5)[C@]4(C)CCC23)C1(C)C (stereo partly drawn)	358%
COC(=O)c1c(OC)cc2c(c1C)Oc1c(Cl)c(O)c(Cl)c(C)c1C(=O)O2	520%
O=C(O)c1cccnc1C(=O)O	124%
CC(=O)O[C@@](C)(CCC=C(C)C)C1CC=C(C)CC1 (stereo partly drawn)	112%
CN1CCc2c(c3ccccc3n2Cc2ccccc2)C1.O=S(=O)(O)c1cccc2c(S(=O)(=O)O)cccc12	69%
COc1c2c(cc3c1OCO3)CC[N+](C)=C2.[Cl-]	98%
CC(C)=CCCC1(C)C=Cc2c(O)c3c(c(CC=C(C)C)c2O1)OC12C(=CC4CC1C(C)(C)OC2(C/C=C(/C)C(=O)O)C4=O)C3=O (stereo not drawn)	163%
